# Bioassay records from PubChem BioAssay.
# A selection: hits, their analogues and other compounds. The true share with any hit is near 1.3%.
# SARS 3CLpro inh = SARS-CoV 3CLpro protease inhibitors, primary screen, biochemical, quenched FRET; Replicase polyprotein 1ab (Severe acute respiratory syndrome coronavirus), P0C6X7; 290,000 compounds, 0.14% hits; recombinant SARS-CoV 3CLpro, quenched FRET peptide cleavage; AID 1706, 2009; inhibition, % at 6 µM; in the data active = inhibition above about 12%
# SSB-PriA inh = inhibitors of Klebsiella pneumoniae PriA binding to SSB C-terminal tail, primary screen, biochemical, AlphaScreen. AlphaScreen SSBct-PriA binding, biotinylated peptide. 430,000 compounds, 0.6% hits. inhibition, % at 33 µM. PriA–SSB C-terminal tail interaction (Klebsiella pneumoniae); in the data active = inhibition mostly above about 37%, no sharp cut-off; inactive = mostly below about 20%;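 also: plate controls were negative control peptide for no effect and reference peptide for full effect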
# CCHF vOTU inh = CCHFV vOTU protease inhibitors, primary screen, biochemical, Pep-AMC substrate, fluorescence | Crimean-Congo hemorrhagic fever virus L polyprotein viral ovarian tumor (vOTU) protease … | inhibition, % at 11.5 µM | 370,000 compounds, 0.55% hits; in the data active = inhibition above about 30%; also: 0% = vehicle wells with enzyme and 100% = no enzyme wells
# VHR inh abs = VHR1 phosphatase inhibitors, primary screen, biochemical, absorbance, uHTS; Dual specificity protein phosphatase 3 (Homo sapiens), P51452; recombinant VHR phosphatase, pNPP absorbance; inhibition, % at 13.3 µM; 290,000 compounds, 0.52% hits; AID 1654, 2009; in the data active = inhibition above about 50%
# Target sequence (P51452 whole entry, looked up): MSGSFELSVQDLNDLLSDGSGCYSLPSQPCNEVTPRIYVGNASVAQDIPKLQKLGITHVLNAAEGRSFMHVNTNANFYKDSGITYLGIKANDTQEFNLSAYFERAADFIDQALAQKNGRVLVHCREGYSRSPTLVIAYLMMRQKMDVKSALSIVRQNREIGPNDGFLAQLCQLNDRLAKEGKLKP
# Mtb hypoxia inh = PubChem AID 1159583 | 300,000 compounds, 0.1% hits | fluorescence inhibition, % (no concentration beside the values) | M. tuberculosis hypoxia-regulated fluorescent reporter, fluorescence; in the data active = fluorescence inhibition mostly above about 23%, no sharp cut-off; inactive = mostly below about 17%
# Starred values were filed as active, the others as inactive; x = no result given.
SMILES,SARS 3CLpro inh,SSB-PriA inh,CCHF vOTU inh,VHR inh abs,Mtb hypoxia inh
CCOC(=O)Nc1ccc2c(c1)N(C(=O)CCN(CC)CC)c1ccccc1CC2,1,6,-3,50*,3
Cc1cc2cc(CNC(=S)NC(C)(C)C)ccc2n1C,x,48,x,x,x
Cc1ccc(S(=O)(=O)N2CCCCC2C(=O)Nc2nc(-c3ccccn3)cs2)cc1 (stereo not given),x,65*,x,x,x
Cc1cc(NC(=O)CSc2ncnc3c2nnn3-c2cccc(Cl)c2)no1,x,10,x,x,x
O=C(C1CC1(c1ccccc1)c1ccccc1)N1CCOCC1 (stereo not given),-5,55*,10,12,x
Cc1cc(O[C@H]2CCN(C(=O)CCc3ccc(Cl)c(C(F)(F)F)c3)C2)cc(=O)n1C,x,-13,x,x,x
CC1CCCN(C(=O)c2ccc3nc[nH]c3c2)C1 (stereo not given),1,8,0,52*,2
CC(Cc1ccoc1)NC(=O)c1cc(-c2ccco2)on1 (stereo not given),x,-12,x,x,x
CCN1c2ccccc2NC2N=C(OC)C(c3ccccc3)C21 (stereo not given),2,54*,x,-5,6
O=C(Cn1cnc(-c2ccccc2)cc1=O)N1CCN(c2ccccc2)CC1,x,-4,x,x,x
CC1(c2ccccc2)CC(C)(C)N(C(=O)C2CCCO2)c2ccccc21 (stereo not given),1,-7,35*,-23,14
NNC(=O)CSc1cccc2cccnc12,3,4,7,-8,6
Cc1ccc(NC(=O)COC(=O)c2ccc([N+](=O)[O-])s2)c(C)c1,1,-9,-1,16,-3
CC(C)C[C@H]1CN=C(Nc2ccccc2)N1CCCC1CCCC1,-2,8,13,55*,x
O=C(Nc1cccc(Cl)c1Cl)c1ccno1,x,-24,x,x,x
COc1ccc(OCC(=O)Nc2nc(CN3CCc4ccccc4C3)cs2)cc1,x,9,x,x,x
Cc1ncc(C(N)=O)c(C)c1Cl,x,-12,x,x,x
O=C(Nc1ccccn1)c1ccc(Br)s1,-1,-17,1,55*,12
O=[N+]([O-])c1c(Nc2ccccc2O)cc(Cl)c2nonc12,4,17,13,-4,13
O=C(Oc1cccc(OC(=O)c2ccco2)c1)c1ccco1,0,8,7,56*,12
O=C1CC(c2cccs2)CC(=O)N1,x,-9,x,x,x
O=C(O)c1ccc(NN=C/C=C/c2ccc([N+](=O)[O-])o2)cc1,x,0,x,x,68*
CC1=NN(c2ccccc2)C(=O)/C1=C\c1ccc(Oc2ccc([N+](=O)[O-])cc2[N+](=O)[O-])cc1,-11,21,91*,4,x
O=C(c1cccs1)N1CCc2ccc(NS(=O)(=O)c3ccc(F)cc3)cc21,x,2,x,x,x
Cc1ccc(C=NNC(=O)Cc2c(F)cccc2Cl)s1,x,-17,x,x,13
SMILES,SARS 3CLpro inh,SSB-PriA inh,CCHF vOTU inh,VHR inh abs,Mtb hypoxia inh
O=C(NCCCn1ccnc1)Nc1ccc(Cl)c(Cl)c1,-1,76*,2,27,18
O=[N+]([O-])c1ccc(C=NNc2ccc3ccccc3c2)o1,x,55*,x,x,20
COCCCn1c(C)nnc1SCC(=O)Nc1cccc(C)c1,4,1,-12,60*,-4
Cc1cc(C)n(-c2nnc(C)c(=O)[nH]2)n1,2,74*,2,11,-7
COc1ccc(C(=O)Cn2cnc3ccccc3c2=O)cc1,2,-5,9,55*,x
COC(=O)C1=C(c2ccc(F)cc2OCc2ccccc2)CC2CCC1N2C(=O)NCc1ccc(F)cc1 (stereo not given),x,x,x,x,-1
CCC(CO)Oc1cc(NCc2cc(C)cc(C)c2)c2ncn(C(C)C)c2c1 (stereo not given),x,55*,8,x,15
O=C(Cn1ncc2c([nH]c3ccccc32)c1=O)N1CCN(c2ccccc2F)CC1,2,-10,6,-12,8
CCN(CC)c1nc(N)c2c(N)nc3c(c2c1C#N)CC(c1ccccc1)O3 (stereo not given),-3,-8,-10,14,3
CCn1c(C2CCN(C(=O)c3ccccc3Br)CC2)nn(CCOC)c1=O,x,-7,x,x,x
Cc1cc(OC2CCN(C(=O)c3sc(-n4cccc4)nc3C)C2)cc(=O)o1 (stereo not given),x,-8,x,x,x
OCC[C@@H]1C[C@@H](O)[C@H](O)[C@]2(CCCc3ccccc3O2)O1,-5,-22,4,52*,x
O=C(Nc1ccc2sccc2c1)c1ccc([N+](=O)[O-])s1,x,46*,x,x,x
CCCN1CCCc2cc(CCNS(C)(=O)=O)ccc21,x,70*,x,x,x
